According to PubChem BioAssay AID1852 (Sanford-Burnham Center for Chemical Genomics, 2009):
Hit rate of the full screen: of about 2,500 compounds, about 1,100 (44%) were called active.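 Rule for the calls: active = inhibition above 50% at 4 µM in the single-point screen; inactive = inhibition of 50% or less.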 So high a share suggests a set chosen from earlier hits. Some of the results follow.

test: blockers of TNF-a NF-kB luciferase induction – cell-based, HEK293T NF-kB-Luc, luminescence, selectivity assay for NOD1/NOD2 signaling inhibitor project, primary screen (AID 1852); conditions: TNF-a induced, 14 h, at 4 µM, stronger effect = higher value

inhibition, inactive:
CCCCCCc1cc2cc(S(=O)(=O)c3ccc(F)c(Cl)c3)c(=O)oc2cc1O 38.7%
Cc1ccc(NC(=O)CC(=O)c2ccc([N+](=O)[O-])cc2)cc1S(=O)(=O)Nc1cccc(Cl)c1 15.2%
COC(=O)c1ccc2c(c1O)C(=O)c1ccccc1C2=O -53.2%
Cc1ccc(NC(=O)COc2ccc(/C=C3/SC(=Nc4ccccc4)N(Cc4cccnc4)C3=O)cc2)cc1 14.5%
O=C(CNC(=O)c1cccc(Br)c1)N/N=C/c1cc(Br)cc(Br)c1O 11.3%
CCOC(=O)N1CCN(C(=O)c2ccc([N+](=O)[O-])cc2Cl)CC1 43%
COc1ccc(C(C(=O)NC2CCCCC2)N(C(=O)CCl)c2ccc(C)cc2)cc1 (stereo unspecified) 37%
C=CCNc1ncnc2ccc(Br)cc12 25.1%
COc1ccccc1-c1nnc(Nc2nc3c(OC)cccc3s2)o1 27.9%
Brc1cccc(CSc2nnc(-c3ccncc3)o2)c1 44.3%
Cc1cc(-c2n[nH]c(=S)n2/N=C/C(Cl)=C/c2ccccc2)n[nH]1 -31.5%
COc1cc(/C=C2/C(=O)NN(c3ccc(Cl)cc3)C2=O)cc(Br)c1O -1.7%
CCOC(=O)c1ccc(NC(=O)c2ccc(CN3CCc4ccccc4C3)cc2)cc1 46.3%
Cc1ccc(C)c(N=Nc2ccc(O)c3ncccc23)c1 42.5%
O=C1C(=O)N(c2nccs2)C(c2ccccc2)/C1=C(\O)c1ccc2c(c1)OCCO2 (stereo unspecified) 31.4%
Cc1ccc2oc(/N=C(\N)NC(=O)C(C)(C)C)nc2c1 40.4%
O=C(/C=C/c1ccncc1)c1ccc2c(c1)OCCO2 -1.4%
COc1cccc(C(=O)Nc2sc3c(c2C(=O)O)CCCC3)c1 30.7%
Cc1nc(Sc2nnnn2C)c2c3c(sc2n1)CCC3 25.5%
Cc1cccc(-n2ncc3c2CCCC3NC(=O)C2(C(N)=O)CC2)c1C (stereo unspecified) 29.3%
COc1ccccc1/C=C1\S/C(=N/NC(=O)c2cccc(Br)c2)NC1=O -30.6%
CC(=O)c1c(C)[nH]c(C(=O)Nc2nc(-c3ccccc3)c(C)s2)c1C -37.3%
COc1ccc(C(=O)n2cc(C(=O)c3cc(C)ccc3O)cn2)cc1OC 36.5%
O=C(c1ccc(S(=O)(=O)Cc2cc(F)ccc2F)c([N+](=O)[O-])c1)N1CCCCC1 -1.2%
CC(C)(C)C(=O)Cn1ncc(Cl)c(Cl)c1=O 10.7%
c1csc(Cc2nn3c(-c4ccncc4)nnc3s2)c1 42.2%
CCCCCCc1cc2cc(-c3nnc(-c4ccccc4OC)o3)c(=O)oc2cc1O -7.1%
Cc1ccc(OCc2cc(C(=O)NC3CCCCC3)no2)cn1 46%
Cc1cc(-c2ccc(C)c(S(=O)(=O)N3CCN(c4ccc([N+](=O)[O-])cc4)CC3)c2)on1 16.8%
COc1ccc(C(=O)NC2CCCc3c2cnn3-c2ccccc2F)o1 (stereo unspecified) -21.5%
COc1ccc(-c2cn(-c3ccc(C)cc3C)c(=S)[nH]2)cc1OC 18.3%
COc1ccccc1OCc1nnc(SCC(N)=O)n1-c1ccccc1 0.9%
CN(Cc1ccc(Cl)cc1)C(=O)CCl 9.6%
O=C(CSc1nnc2c(n1)[nH]c1ccccc12)NC1CCCCC1 47%
COc1ccc(C(=O)N2CCCC(N3CCN(c4ccccc4OC)CC3)C2)c(OC)n1 (stereo unspecified) 25%
Cc1cc(OCc2ccc(C(=O)Nc3ccc(C(=O)O)cc3)o2)ccc1Cl -32.8%
Cc1cccc2cc3c(N)c(C(=O)Nc4ccc(N5CCOCC5)cc4)sc3nc12 36.4%
C=CCC1(CC=C)CCCN1C(=O)c1cc(COc2cncc(Cl)c2)on1 19.5%
CCOc1cc(/C=C2\C(=N)N3N=C(S(C)(=O)=O)SC3=NC2=O)ccc1OCCOc1cccc(OC)c1 -31.3%
NS(=O)(=O)c1ccc(NC(=O)c2cc(Cl)ccc2Cl)cc1 14.7%
Cc1ccccc1CS(=O)(=O)c1nnc([C@H](CC(C)C)NC(=O)OC(C)(C)C)o1 35%
Cc1nc(C2CCC3C4CCC5=CC(=O)CC[C@]5(C)C4CC[C@]23C)cs1 (stereo partly specified) 34.9%
Cc1ccc2c(c1)N(C)/C(=C/c1cccc[n+]1C)S2 24.9%
CCOC(=O)/C=C/C(=O)Nc1ccc(S(=O)(=O)N(C)c2ccccc2)cc1 -15.6%
COc1ccc(NS(=O)(=O)c2cccc(NC(=O)c3ccc(Cl)nc3)c2)cc1 42%
COc1ccc(/C=N/NS(=O)(=O)c2ccc(F)cc2)cc1COc1cc(F)ccc1[N+](=O)[O-] 12.7%
C/C=C/Cn1c(SCCCc2ccccc2)nc2c1c(=O)[nH]c(=O)n2C 5.5%
COc1cccc(OCCn2cc(C=O)c3ccccc32)c1 42.4%

inhibition, active:
C/C(=N\NC(=O)c1nnn(-c2nonc2N)c1CN1CCCCC1)c1ccccc1O 64.6%
COc1ccc(-c2cc3nc(C)n(N)c(=O)c3s2)cc1 78.3%
C/C(=N\NC(=O)c1nnn(-c2nonc2N)c1CN1CCc2ccccc21)c1ccccc1O 78.8%
COc1ccc2c(c1)c(C(C)=O)c(C)n2-c1ccc(C(C)=O)cc1 71.3%
O=C(CN1C(=O)c2ccccc2S1(=O)=O)c1ccc2c(c1)OCCCO2 95.7%
O=C(CCl)N1N=C(c2cccs2)CC1c1ccco1 (stereo unspecified) 55.2%
CCN1/C(=C/c2ccc3cccc(C)c3[n+]2CC)Sc2ccccc21 61.9%
CCC(C)Cn1c(O)cc2nn(-c3nc4ccccc4s3)c(=O)c-2c1C (stereo unspecified) 77.4%
Cc1cccc(/C=N/NC(=O)c2cccc([N+](=O)[O-])c2)n1 97.4%
COc1ccc(/C=C2\CN(Cc3ccccc3)C/C(=C\c3ccc(OC)c(O)c3)C2=O)cc1O 77.4%
O=C(CCl)N(Cc1cc(=O)[nH]c2ccccc12)c1ccccc1 99.9%
CC(=O)/C=C/n1c(=S)oc2ccccc21 94.2%
N=C1S/C(=C\c2ccc(-c3cccc(Cl)c3)o2)C(=O)N1c1nccs1 108%
CCCOc1cccc(-c2cc(C(=O)N/N=C/c3ccccn3)c3ccccc3n2)c1 102%
O=C(NCCCSc1ccccc1)c1cc(Br)ccc1O 69.9%
Cc1ccc(C(=O)Nc2ccccc2-c2ccccc2)cc1[N+](=O)[O-] 75.4%
C[n+]1c2n(c3ccccc31)N=C(c1cc(C(C)(C)C)c(O)c(C(C)(C)C)c1)CS2 82.3%
O=C1/C(=C\c2cc(Cl)c(O)c(Cl)c2)SC(=S)N1Cc1ccccc1 82.7%
Brc1ccc2ncnc(NCc3cccnc3)c2c1 65.2%
Cc1ccc(C(=O)NC(=C(Cl)Cl)S(=O)(=O)c2ccc(Cl)cc2)cc1 63.9%
Cc1ccc(S(=O)(=O)Nc2cc(C(C(=O)OC(C)C)C(=O)C(F)(F)F)c(O)c3ccccc23)c(C)c1 (stereo unspecified) 72%
O=C(N/N=C(\c1ccccc1)c1cccnc1)c1cccc(F)c1 102%
Cc1ccccc1N=Nc1ccc(O)c2ncccc12 105%
O=C(Nc1nnc(-c2ccc3c(c2)CCCC3)o1)c1ccccc1Cl 106%
O=c1c2ccccc2nc(/C=C/c2ccc([N+](=O)[O-])o2)n1CCCO 98.8%
COc1cc(/C=N/NC(=O)c2cc(-c3ccc4c(c3)OCO4)n[nH]2)ccc1O 55.4%
C/C(=N\NC(=O)c1nnn(-c2nonc2N)c1-c1ccccc1)c1ccccc1O 93.1%
Cc1ccc(C(=O)OCn2ncc(Cl)c(Cl)c2=O)cc1 88.1%
O=C(Nc1ccc(F)cc1)c1nc(S(=O)(=O)Cc2ccccc2)ncc1Cl 60.6%
COc1ccc(C(=O)CN2C(=O)c3ccccc3S2(=O)=O)cc1 92.1%
CCCc1cc(=O)n2[nH]cc(-c3ccc(Cl)cc3)c2n1 101%
COc1ccccc1C(=O)Nc1nc2ccccc2s1 65.3%
CCN(CCn1cccn1)C(=O)CC1C(=O)NCCN1CCc1ccccc1 (stereo unspecified) 50.2%
COc1ccc2[nH]c(=O)c3c(c2c1)OC(C)(C)C=C3 74.7%
O=C(c1ccc(S(=O)(=O)c2ccccc2Cl)c([N+](=O)[O-])c1)N1CCN(Cc2ccccc2)CC1 56.1%
Oc1c(CN2CCc3ccccc3C2)cc(Cl)c2cccnc12 101%
O=c1c(Cl)c(Cl)cnn1Cc1nnc(-c2ccccc2Br)o1 108%
Cc1nc(SCC(=O)Nc2nc3ccccc3s2)c(C#N)c(C)c1C 61.7%
Cc1c(C(=O)Nc2nc3ccccc3[nH]2)oc2ccc(Br)cc12 98.6%
O=C(N/N=C/c1ccc([N+](=O)[O-])s1)c1cccc(Br)c1 66.8%
COc1cccc(C(NC(C)=O)c2ccc3cccnc3c2O)c1 (stereo unspecified) 57.3%
COc1ccc(-c2n(CC(=O)OC3CC(C)CCC3C(C)C)c3ccccc3[n+]2C)cc1 (stereo unspecified) 74.8%
O=C1NC(=O)/C(=C\c2ccccc2Oc2ccc(F)c(F)c2)S1 55.7%
